According to PubChem BioAssay (NCATS):
Inconclusive results are not listed. The source made the active and inactive calls. Calls come from the whole dose curve; as a rule, active = well fitted curve in the direction sought with a large enough effect; inconclusive = small, poorly fitted or top-dose-only effect, or another doubt; inactive = no such curve, though single readings can be large; an effect the other way counts as inactive or inconclusive.

How the values were obtained:
[1] = qHTS of pediatric cancer cell lines to identify multiple opportunities for drug repurposing: Primary screen for SK-N-MC cells (AID 1347093); note: series mostly up to about 46 µM
In short: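 Metabolically active cells were quantified by ATP-dependent luminescence (CellTiter-Glo, 15 min at room temperature) following 48 h treatment. Cells had been plated at 500-1,000 per well and settled for 5 h beforehand.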

[2] = qHTS of pediatric cancer cell lines to identify multiple opportunities for drug repurposing: Primary screen for BT-37 cells (AID 1347094); note: series mostly up to about 57 µM
In short: (§1)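 CRCs from 8- or 11-point titrations (lowest final 0.59 nM NPC, 0.78 nM MIPE). Cell viability: CellTiter-Glo after 48 h incubation, 15 min room-temperature development, luminescence imaging.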

[3] = qHTS of pediatric cancer cell lines to identify multiple opportunities for drug repurposing: Primary screen for NB-EBc1 cells (AID 1347095)
In short: as §1

[4] = qHTS of pediatric cancer cell lines to identify multiple opportunities for drug repurposing: Primary screen for U-2 OS cells (AID 1347096); note: nearly all actives have a fitted effect of over 50% in size
In short: (§2)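 Viability after 48 h compound treatment at 37C, 500-1,000 cells/well, read as ATP luminescence with CellTiter-Glo. Primary screens used 11-point (MIPE, 0.78 nM-46 µM) or 8-point (NPC, 0.59 nM-46 µM) final concentrations; follow-up screens used 11-point dilutions.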

[5] = qHTS of pediatric cancer cell lines to identify multiple opportunities for drug repurposing: Primary screen for Saos-2 cells (AID 1347097); note: nearly all actives have a fitted effect of over 40% in size
In short: as §1

[6] = qHTS of pediatric cancer cell lines to identify multiple opportunities for drug repurposing: Primary screen for SK-N-SH cells (AID 1347098);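 note: DMSO served as neutral control and bortezomib at 2.3 µM as positive control; nearly all actives have a fitted effect of over 65% in size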
In short: (§3)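 Cells (500-1,000/well) rested 5 h, then received compounds for 48 h; metabolically active cells were measured by CellTiter-Glo luminescence. Final concentrations spanned up to 46 µM (MIPE, 11-point) or 0.59 nM-46 µM (NPC, 8-point) in primary screens, 11-point in follow-ups.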

[7] = qHTS of pediatric cancer cell lines to identify multiple opportunities for drug repurposing: Primary screen for NB1643 cells (AID 1347099); note: nearly all actives have a fitted effect of over 50% in size
In short: as §1

[8] = qHTS of pediatric cancer cell lines to identify multiple opportunities for drug repurposing: Primary screen for LAN-5 cells (AID 1347100)
In short: as §2

[9] = qHTS of pediatric cancer cell lines to identify multiple opportunities for drug repurposing: Primary screen for Rh18 cells (AID 1347102); note: nearly all actives have a fitted effect of over 65% in size
In short: as §2

[10] = qHTS of pediatric cancer cell lines to identify multiple opportunities for drug repurposing: Primary screen for OHS-50 cells (AID 1347103); note: nearly all actives have a fitted effect of over 40% in size
In short: as §3

[11] = qHTS of pediatric cancer cell lines to identify multiple opportunities for drug repurposing: Primary screen for RD cells (AID 1347104); note: nearly all actives have a fitted effect of over 55% in size
In short: as §1

[12] = qHTS of pediatric cancer cell lines to identify multiple opportunities for drug repurposing: Primary screen for MG 63 (6-TG R) cells (AID 1347105); note: nearly all actives have a fitted effect of over 50% in size
In short: as §1

[13] = qHTS of pediatric cancer cell lines to identify multiple opportunities for drug repurposing: Primary screen for control Hh wild type fibroblast cells (AID 1347106);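 note: series mostly up to about 46 µM; a drop in luminescence marks cytotoxicity and a rise apparent proliferation; nearly all actives have a fitted effect of over 55% in size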
In short: as §2

[14] = qHTS of pediatric cancer cell lines to identify multiple opportunities for drug repurposing: Primary screen for Rh30 cells (AID 1347107); note: series mostly up to about 46 µM; nearly all actives have a fitted effect of over 75% in size
In short: as §2

[15] = qHTS of pediatric cancer cell lines to identify multiple opportunities for drug repurposing: Primary screen for Rh41 cells (AID 1347108);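 note: series mostly up to about 46 µM; luminescence drop marks cytotoxic hits; nearly all actives have a fitted effect of over 70% in size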
In short: as §1

[16] = qHTS of pediatric cancer cell lines to identify multiple opportunities for drug repurposing: Primary screen for BT-12 cells (AID 1347101); note: nearly all actives have a fitted effect of over 25% in size
In short: as §3

Measured: Potency

CCN1CCC[C@H]1CNC(=O)c1c(O)c(Cl)cc(Cl)c1OC
not listed: [16]
inactive: all other assays above

CN(C)CCN(Cc1cccs1)c1ccccn1
not listed: [10] | [11]
inactive: all other assays above

CC(=O)[C@@]1(O)CC[C@H]2[C@@H]3CCC4=CC(=O)CC[C@]4(C)[C@H]3CC[C@@]21C
not listed: [10] | [11] | [16]
inactive: all other assays above

Cc1scc2c1N(C(=O)CN1CCN(C)CC1)c1ccccc1NC2=O
not listed: [10] | [14]
inactive: all other assays above

O=C(O)CCCCCCCC(=O)O
not listed: [6] | [11]
inactive: all other assays above

CCn1nc(C(=O)O)c(=O)c2cc3c(cc21)OCO3
not listed: [6] | [11]
inactive: all other assays above

COCCc1ccc(OCC(O)CNC(C)C)cc1 (centres undefined)
not listed: [6]
inactive: all other assays above

CN(C)CC[C@@H](c1ccc(Br)cc1)c1ccccn1
not listed: [10]
inactive: all other assays above
